Data from the supplement of paper PMC3334620.
Over roughly 33,000 sequences, “E-score (-0.5 to 0.5)” has its median near -0.016; the highest 2% begin near 0.32. For the sample, the highest values were picked, then their nearest neighbours and some sequences at random.

What follows are sequences tested against T1, Stp1 (UniProt B3LFK1) (assay: PBM E-score (8-mer binding enrichment) (E-score (-0.5 to 0.5)); higher = stronger / more preferred TF binding). Settings: protein concentration: 200 nM; construct: GST-full length.
T1 sequence: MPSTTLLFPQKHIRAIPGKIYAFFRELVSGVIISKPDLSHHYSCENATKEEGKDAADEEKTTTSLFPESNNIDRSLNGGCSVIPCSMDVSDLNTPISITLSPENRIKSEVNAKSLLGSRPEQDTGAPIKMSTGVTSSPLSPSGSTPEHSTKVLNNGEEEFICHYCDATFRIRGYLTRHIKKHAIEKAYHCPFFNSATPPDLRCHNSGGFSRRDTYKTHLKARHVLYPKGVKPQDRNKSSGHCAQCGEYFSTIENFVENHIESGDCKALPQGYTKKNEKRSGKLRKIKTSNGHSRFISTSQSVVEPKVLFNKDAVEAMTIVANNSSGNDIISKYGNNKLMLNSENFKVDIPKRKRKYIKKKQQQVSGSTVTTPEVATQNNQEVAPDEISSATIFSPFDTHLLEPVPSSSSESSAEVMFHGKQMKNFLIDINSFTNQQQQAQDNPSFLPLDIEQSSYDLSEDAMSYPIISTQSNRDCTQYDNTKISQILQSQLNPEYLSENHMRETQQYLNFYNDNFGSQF
Procedure, shortened: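 Detection of bound protein used fluorescent anti-GST, with scans normalised by masliner. The proteins were GST-tagged yeast transcription factors applied at about 100-200 nM to universal all-10-mer Agilent arrays made double-stranded by primer extension. Each ungapped eight-base word, pooled with its reverse complement, was scored with an E-score from the Universal PBM Analysis Suite.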

Sequence	PBM E-score
AGCGGGAT	0.0317
ATTGTGCG	0.161
CGAACGGC	0.467
AAGCCGCA	0.386
GAATCGGC	0.268
TCCGCGGA	0.0517
AGATGCCG	0.397
ACTTTTGG	-0.0182
AGCGCCTC	0.389
CAGAGCCC	-0.0943
CTTGATGA	0.1
AACGGCGG	0.378
CAGTGCCG	0.453
ACCGCAGC	-0.119
CGGCACTC	0.365
CAAGCCGC	0.299
ATGGTGCG	-0.0219
CATGATCG	-0.0196
GAAGTGTC	-0.0596
AGCCACTC	0.0834
AGTGCCTG	-0.0958
CAGAGCCA	-0.148
CAAAAGCC	0.121
AAAGCCGC	0.369
GATGCCGA	0.29

Sequence	PBM E-score
AGGCGCCT	0.383
CCGCGCCG	0.462
AGTCGCCA	-0.199
CCGCGCGG	0.469
GGAAAGGA	-0.0901
CGGGCACC	0.237
TGCACCAA	-0.0793
AGACTTTC	-0.256
AGGCGTCA	0.172
AACGCATG	-0.0148
CCACGCCA	0.0283
ACCGCCAT	0.0869
AGGGAGTG	-0.0747
ATACCACA	0.0264
CCCGTGAG	-0.0263
CGCACCAC	0.063
TAGCACCA	-0.0587
GGATGCCC	-0.245
ATCCGCGG	0.13
GGGCGCTA	0.0956
ACTATACC	-0.017
CAGGGCAC	0.355
CACGCGGC	0.459
AGTGCCGG	0.211
CATACGGG	0.224

Sequence	PBM E-score
AGAGGCGG	0.061
ATCCTAGC	-0.102
CCGTGACG	0.109
AGGGCTAG	-0.207
AGCATTAC	-0.0767
GACCGAGC	-0.228
CGATGATC	-0.0137
GGGCGTAC	-0.134
GCGCGGAA	0.263
GCCACGGA	0.163
ATAATGCG	-0.0164
CCAATAGG	0.0256
GAAGCATA	-0.00057
ACCGGCGC	0.3
CGTGCGGC	0.476
CAAGACCA	-0.15
AGCACGGG	0.14
AACAGTAC	0.0276
ATCAGGTC	-0.114
AAGGCAAG	0.0628
ATCTTCAT	-0.0473
CAGGCGCA	-0.031
ACAGTGCC	0.321
CAATGCCG	0.374
GCAACGGC	0.411

Sequence	PBM E-score
TATCAGAA	0.22
AGACGCGC	0.0493
ACTTAAAT	0.0505
ACATGCCT	0.066
CTGTAGCC	0.041
CTTGTGGA	0.016
ATCGGCGA	0.0557
ATTGATTA	0.338
GACACGCC	0.105
GCCACGGC	0.469
ATGGCAAA	0.197
AGAACGCA	-0.00423
TAGGGGAA	-0.171
GTATATTA	0.159
TTTATAAA	0.376
ATGCCGCG	0.475
GGGCTGAC	-0.134
ACCTTTCT	-0.0776
CTTATTGC	0.0179
AAGCATCT	-0.17
ATTGCTAA	0.0687
ACACGGCT	0.458
AAAAAGCC	0.34
ACCCGTGG	-0.0825
ACGGGTGC	0.105

Sequence	PBM E-score
CGAGGGAC	-0.245
AATCGCCC	0.0762
CCAGAACC	-0.154
ACGGCCCA	0.333
ACCTTTAC	0.0425
CTGCATGC	0.12
ACCGGCAC	0.301
ATCTCTTG	-0.137
CGCGGAAC	0.383
ATGGCTAG	0.0312
CCGGCAGG	-0.17
ACAGTGCG	-0.022
CGGGCATA	-0.155
AAAAGGCG	0.34
ACGGCACG	0.484
ACCAAACA	0.201
AGCCGTTC	0.424
GTTCCATA	-0.164
CCTTGATC	0.1
AAGGCACA	0.338
GAGGCGGC	0.374
AAGGCGAC	0.224
CGCCGGCG	0.312
AGCCGAGG	0.142
CGATAGGC	0.135

Sequence	PBM E-score
ATAGCCGC	0.298
GAGGCGAA	0.206
CCGCACAA	0.285
GAGATAGA	-0.0115
ACAGTCTA	-0.00216
ACAGGCAC	-0.047
CTACGGCA	0.473
ATGACTGA	-0.164
GCCTAGCC	0.0204
CAGCGCGG	0.211
TACCCTAA	-0.0225
AAATAAAC	0.218
ATCGAAGA	0.171
CGGGTGGA	-0.162
ATGGCATC	0.186
CTTGATAC	0.113
CTAGAGTC	-0.33
CACGCCGC	0.417
CAAAAGGC	0.359
AAACGGCT	0.376
ACTCAAGA	-0.0476
CCACACGC	0.158
CGGAGGAA	-0.229
GCACGTGA	0.135
CCGTGCCC	0.365

Sequence	PBM E-score
CGCTTACA	0.0771
AACCGTGC	0.26
CCCAAATA	-0.153
AAGGAGAA	-0.131
AGCACTTG	-0.266
GCCGTCGA	0.278
CACCGTGA	-0.114
GAGGCGCC	0.414
GCGATGTA	0.16
CCGTTCCA	0.243
AGTCGATC	-0.128
CGTGCCAG	0.172
GGCGGCAC	0.446
GGGGCAAA	0.0199
CGCACTCC	-0.172
CAAAGGGG	-0.262
CTGATGCC	0.187
ACCCTTTC	-0.15
GACGCCAC	0.0288
GGTGGCTA	0.0168
CGGACGGA	-0.0178
AGTGGGCG	0.0679
